Several values for one entry are separate records, joined by “and”; a condition that tells them apart may be missing. Identical values can stand only once. The campaign covered roughly 420,000 compounds. About 64,000 (15%) were called active. About 27% were inconclusive and are not listed. Calls come from the whole dose curve; as a rule, active = well fitted inhibition curve with a large enough effect; inconclusive = small, poorly fitted or top-dose-only effect; inactive = flat fitted curve, though single readings scatter. Not all results are given here. Entries that show only a call come without a potency.
Assay: qHTS for Inhibitors of human tyrosyl-DNA phosphodiesterase 1 (TDP1): qHTS in cells in absence of CPT; note: nearly all actives have a fitted effect of over 55% in size
Conditions: DT40 Tdp1-/- hTDP1 cells, no CPT, ATP luminescence, 48 h; activity change, negative = growth inhibition: at 46.2 µM (top of the series)
Procedure, shortened: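 Growth kinetics read by CellTiter-Glo luminescence after ≥48 hr at 37 °C. Cells: DT40 Tdp1-/- stably carrying human TDP1, 400 per well, compound exposure in the absence of CPT (DMSO vehicle).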
Potency is the fitted concentration of half-maximal effect.

| Structure (SMILES) | Potency |
| --- | --- |
| COc1ccccc1C1C2=C(COC2=O)Nc2cc3c(cc21)OCO3 (stereo not given) | inactive |
| Cc1nn(CC(=O)NCCc2ccccc2)c(=O)c2cc3occc3n12 | inactive |
| O=C(CSc1ncnc2c1nnn2Cc1ccc(F)cc1)NC1CCCC1 | inactive |
| COCCn1c(=S)[nH]c2cc(C(=O)NCCc3ccc(OC)c(OC)c3)ccc2c1=O | inactive |
| Cc1ccc(S(=O)(=O)N2CCN(C(=O)COC(=O)/C=C/c3cccc(Cl)c3)CC2)c(C)c1 | 23.1 µM (active) |
| Cc1ccccc1NC(=O)CSC(=O)c1ccccc1 | inactive |
| O=C(NCCCN1CCOCC1)c1cn(-c2ccccc2)nc1-c1ccc(F)cc1 | inactive |
| O=C(Nc1cccc(Cl)c1)OCc1ccccn1 | inactive |
| CCCC(C)C(=O)OCC(=O)Nc1c(Br)cc(C)cc1Br (stereo not given) | inactive |
| Cc1cc(NC(=O)Nc2c[nH]c(=O)[nH]c2=O)ccc1Br | inactive |
| O=C(COC(=O)CCc1nc2ccccc2c(=O)[nH]1)Nc1ccc(N2CCOCC2)cc1 | inactive |
| CC(OC(=O)CN1C(=O)c2ccccc2C1=O)C(=O)c1ccccc1 (stereo not given) | inactive |
| O=C(/C=C/Nc1ccccc1)c1cnc(-c2ccccc2)s1 | inactive |
| COc1cc(C(=S)NC2CCCCC2)ccc1O | inactive |
| O=C(Cn1nnc(-c2ccc3c(c2)OCO3)n1)NCc1ccco1 | inactive |
| CCCOc1ccc(C2c3c(oc4cc(C)c(C)cc4c3=O)C(=O)N2CCCN2CCOCC2)cc1 (stereo not given) | inactive |
| O=C(CNc1ccccc1N1CCCC1=O)Nc1cc(Cl)ccc1-n1cncn1 | inactive |
| O=C(CSc1n[nH]c(-c2cccs2)n1)N1CCCCC1 | inactive |
| COCCNC(=O)C(c1ccc(C)o1)N(Cc1ccccc1)C(=O)Cn1nnc2ccccc21 (stereo not given) | inactive |
| O=C1C[C@H]2C=CCc3cccc(c32)CN1Cc1ccccc1 | 20 µM (active) |
| Cc1ccc(Oc2nc(-c3ccccn3)nc3ccccc23)cc1 | 18.4 µM (active) |
| Oc1ccc(Br)cc1/C=N/Nc1ccccn1 | 3.66 µM (active) |

| Structure (SMILES) | Potency |
| --- | --- |
| Cc1ccc(NC(=O)C2(N3CCC3=O)CCCCC2)cc1 | inactive |
| Cc1ccc(C(=O)O)cc1S(=O)(=O)NCC1CCCO1 (stereo not given) | inactive |
| CCc1ccc(Nc2nn3c(=O)c4cc5c(cc4nc3s2)OCO5)cc1 | inactive |
| CC(=O)c1ccc(N2CCN(CC(O)c3ccccc3)CC2)cc1 (stereo not given) | inactive |
| Cc1nccn1CCC1CCCCN1C(=O)CCc1nnc(-c2ccsc2)o1 (stereo not given) | inactive |
| CC(=C/c1ccccc1)/C=N/NC(=O)c1cc(C)oc1C | inactive |
| CC(=O)c1ccc(S(=O)(=O)N2CCC(Oc3ccc(-n4cnnn4)cc3)CC2)cc1 | inactive |
| O=C(NC1CC(=O)N(c2ccccc2)C1)c1ccco1 (stereo not given) | inactive |
| O=C(NCCS(=O)(=O)NCc1ccc(F)cc1)c1ccccc1 | inactive |
| COc1ccc(N(CC(=O)Nc2cc(OC)ccc2OC)S(=O)(=O)c2c(C)noc2C)cc1 | 23.1 µM (active) |
| Cn1c(=O)c2cn(-c3cccc4ccccc34)cc2n(C)c1=O | 25.9 µM (active) |
| CCCn1cc(SCC(N)=O)c2ccccc21 | inactive |
| O=C1CC(N2CCN(c3ccc(F)cc3)CC2)C(=O)N1c1ccccc1 (stereo not given) | inactive |
| O=C(C1CCCO1)N1CCN(C(=S)Nc2cccc(Cl)c2)CC1 (stereo not given) | inactive |
| CCOC(=O)C1CCN(C(=O)Nc2cccc(OC)c2)CC1 | inactive |
| CC(C)c1nc(SCC(=O)Nc2cccc(C(=O)O)c2)c2c3c(sc2n1)CCCC3 | inactive |
| Cc1ccc(C(=O)NCC(=O)O)s1 | inactive |
| O=C1CCCc2c1nc(-c1cccc(Cl)c1)n2O | inactive |
| Cc1cc(C(=O)Nc2cccc(C(F)(F)F)c2)c2c(C)nn(-c3cccc(F)c3)c2n1 | 23.1 µM (active) |
| Cc1ccc(S(=O)(=O)N2CCN(c3ncnc4ccccc34)CC2)cc1 | 820 nM (active) and 1.26 µM (active) |
| COc1ccccc1C(=O)N(C1=NC(C)CS1)c1ccc(Cl)cc1 (stereo not given) | inactive |
| O=C(CC1SCCNC1=O)Nc1ccc(Cl)c(Cl)c1 (stereo not given) | inactive |

| Structure (SMILES) | Potency |
| --- | --- |
| CN(C)c1ccc(NC(=O)CSc2n[nH]c(-c3ccco3)n2)cc1 | inactive |
| C/C(=N\Nc1ccc([N+](=O)[O-])cc1)c1ccc(-n2nncc2C(C)(C)C)cc1 | inactive |
| O=C(COC(=O)/C=C/c1ccc(OC(F)F)cc1)NC1CCCCC1 | inactive |
| O=C(c1ccc(Cn2cc([N+](=O)[O-])cn2)o1)N1CCCC1 | inactive |
| COc1cncc(-c2cnc3sc(NCCc4ccccn4)nn23)c1 | 13 µM (active) |
| COCCNC(=S)N(Cc1cccnc1)Cc1ccc(OC)c(OC)c1 | inactive |
| CCC(=O)N1CCCC1(C)C(=O)Nc1ccc2c(c1)CCN2C(C)=O (stereo not given) | inactive |
| CCCNCc1cc(OCC)c(OCC(=O)Nc2ccccc2)cc1Br | inactive |
| O=C(Nc1c(C(=O)N2CCN(c3ccc(F)cc3)CC2)oc2ccccc12)c1ccco1 | 18.4 µM (active) |
| O=C(OCC(=O)N1CCCCCC1)c1cnc(Cl)c(Cl)c1 | inactive |
| O=c1c(CCc2ccccc2)nc2cnc(N3CCNCC3)nc2n1Cc1cccs1 | inactive |
| Cc1sc2c(c1C)c(=O)n(-c1ccccc1)c(=O)n2CC(=O)NCC1CCCO1 (stereo not given) | inactive |
| CCC1(CC)NC(=O)N(CC(=O)OCC(=O)Nc2ccc(C(F)(F)F)cc2)C1=O | inactive |
| CSc1ncccc1C(=O)NCc1ccccc1Cl | inactive |
| Cc1ccc(S(=O)(=O)NCC(=O)N2CCN(c3ccccn3)CC2)cc1 | inactive |
| COc1ccc(C(=O)COC(=O)c2nn(C)c(=O)c3ccccc23)c(OC)c1 | inactive |
| Oc1ccc2ccccc2c1C=Nc1ccccc1 | inactive |
| O=C1CC(C(=O)O)NC(=S)N1 (stereo not given) | inactive |
| O=c1oc(-c2ccco2)nc2sc3c(c12)CCCCC3 | inactive |
| COc1ccc(Br)cc1C(=O)NC(=S)Nc1cc(-c2nc3ccccc3[nH]2)ccc1C | 14.6 µM (active) |
| O=C(C(=O)N1CCOc2ccc(CN3CCN(Cc4ccccn4)CC3)cc2C1)c1ccccc1 | inactive |

Reference: PubChem BioAssay AID686978 (National Center for Advancing Translational Sciences (NCATS), 2013)
